For some assays here: Entries with a potency or affinity are not part of this list.
How the values were obtained:
Set-up in all cases: scale not given: direction of the effect not stated beside the values
[1] = biological target: Protein translocase subunit SecA (Escherichia coli (strain K12)) (UniProt P10408); assay: Assay to Identify E. coli SecA ATPase Inhibitors; assay type: functional; settings: 30 µM
[2] = biological target: T1, Ubiquitin-activating enzyme e1, putative (Leishmania donovani (strain BPK282A1)) (UniProt E9BSI1); assay: Leishmania donovani Ubiquitin Activating Enzyme (LdE1); assay type: functional; settings: 30 µM
T1 sequence (whole entry): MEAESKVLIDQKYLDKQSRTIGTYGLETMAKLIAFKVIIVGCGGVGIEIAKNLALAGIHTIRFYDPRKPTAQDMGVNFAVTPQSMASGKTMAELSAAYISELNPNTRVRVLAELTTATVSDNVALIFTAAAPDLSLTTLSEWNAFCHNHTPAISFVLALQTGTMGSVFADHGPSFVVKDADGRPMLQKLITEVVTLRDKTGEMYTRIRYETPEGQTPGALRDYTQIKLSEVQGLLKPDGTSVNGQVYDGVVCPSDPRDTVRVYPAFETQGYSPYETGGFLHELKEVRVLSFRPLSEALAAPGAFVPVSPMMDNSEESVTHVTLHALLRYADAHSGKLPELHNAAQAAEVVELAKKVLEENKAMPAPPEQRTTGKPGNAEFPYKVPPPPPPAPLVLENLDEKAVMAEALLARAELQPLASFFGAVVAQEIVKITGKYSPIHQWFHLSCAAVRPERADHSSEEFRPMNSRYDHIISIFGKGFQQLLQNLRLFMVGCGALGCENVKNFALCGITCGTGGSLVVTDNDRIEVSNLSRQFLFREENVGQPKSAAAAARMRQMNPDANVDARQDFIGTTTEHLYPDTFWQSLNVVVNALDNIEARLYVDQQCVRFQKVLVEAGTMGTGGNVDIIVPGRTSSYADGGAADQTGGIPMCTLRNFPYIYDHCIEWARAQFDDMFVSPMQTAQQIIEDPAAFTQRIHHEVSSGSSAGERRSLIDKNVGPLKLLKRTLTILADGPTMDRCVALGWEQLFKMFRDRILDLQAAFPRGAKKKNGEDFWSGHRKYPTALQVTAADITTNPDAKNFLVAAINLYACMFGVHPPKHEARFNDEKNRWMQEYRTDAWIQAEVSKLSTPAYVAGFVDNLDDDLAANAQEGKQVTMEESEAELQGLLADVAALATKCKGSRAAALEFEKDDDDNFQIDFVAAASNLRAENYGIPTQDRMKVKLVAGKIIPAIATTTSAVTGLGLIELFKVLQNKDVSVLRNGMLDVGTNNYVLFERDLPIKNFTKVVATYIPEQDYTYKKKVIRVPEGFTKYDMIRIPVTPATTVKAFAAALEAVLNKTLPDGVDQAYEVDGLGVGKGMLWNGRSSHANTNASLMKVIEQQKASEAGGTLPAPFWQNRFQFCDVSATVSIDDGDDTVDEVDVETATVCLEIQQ

[3] = biological target: AMP-activated protein kinase, AMPK (Homo sapiens) (UniProt P54646+O43741+P54619+Q9UGJ0+Q9Y478+Q13131+Q9UGI9); assay: AMP-dependent Kinase enzyme assay. An in vitro enzyme assay that detects ADP turnover that is directly proportional to AMPK activity. This uses naive AMPK that is activated during the assay with MK-8722; assay type: functional; settings: 30 µM
[4] = biological target: Sialic acid-binding Ig-like lectin 9 (Homo sapiens) (UniProt Q9Y336); assay: Hs-Siglec9 ALPHAscreen SOP 20170721; settings: 10 µM
Chain of Sialic acid-binding Ig-like lectin 9 (Homo sapiens) (Q9Y336 whole entry): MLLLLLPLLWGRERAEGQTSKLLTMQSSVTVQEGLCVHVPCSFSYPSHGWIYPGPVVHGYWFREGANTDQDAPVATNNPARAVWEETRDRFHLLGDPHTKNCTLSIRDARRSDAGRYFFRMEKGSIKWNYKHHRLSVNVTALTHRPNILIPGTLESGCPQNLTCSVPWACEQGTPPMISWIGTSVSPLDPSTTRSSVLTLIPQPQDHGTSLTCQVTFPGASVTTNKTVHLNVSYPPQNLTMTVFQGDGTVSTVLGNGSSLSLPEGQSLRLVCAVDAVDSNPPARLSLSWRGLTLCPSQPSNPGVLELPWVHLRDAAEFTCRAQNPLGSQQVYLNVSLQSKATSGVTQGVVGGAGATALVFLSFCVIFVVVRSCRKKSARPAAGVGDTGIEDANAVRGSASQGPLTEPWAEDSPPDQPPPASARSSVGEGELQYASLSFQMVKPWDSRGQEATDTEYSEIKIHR

[5] = tested on: Trypanosoma cruzi; assay: Trypanosoma cruzi phosphomannomutase and mannose-1-phosphate guanylyltransferase assay; assay type: functional; settings: 10 µM
[6] = biological target: T2, Arginase-2, mitochondrial (Homo sapiens) (UniProt P78540); assay: in vitro enzyme assay to detect the production of urea directly proportional to the activity of Arginase II; assay type: functional; settings: 33.3 µM; further: in the data most compounds retested in dose-response had high values
T2 sequence (whole entry): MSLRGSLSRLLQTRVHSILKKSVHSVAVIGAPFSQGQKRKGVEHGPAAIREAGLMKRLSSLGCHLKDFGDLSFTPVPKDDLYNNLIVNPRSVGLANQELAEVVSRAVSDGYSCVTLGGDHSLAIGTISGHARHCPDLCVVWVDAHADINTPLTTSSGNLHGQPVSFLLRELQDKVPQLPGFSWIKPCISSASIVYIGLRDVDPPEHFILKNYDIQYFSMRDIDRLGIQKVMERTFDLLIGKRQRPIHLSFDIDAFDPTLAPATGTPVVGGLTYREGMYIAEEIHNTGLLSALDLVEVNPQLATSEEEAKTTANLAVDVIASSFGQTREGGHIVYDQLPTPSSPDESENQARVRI

[7] = biological target: T3, Proteasome subunit beta (Trypanosoma cruzi) (UniProt O96673); assay: Trypanosoma cruzi proteasome chymotrypsin-like activity (TcProtChymo) assay.; further: in the data most compounds retested in dose-response had high values; assay type: functional; settings: 9.37 µM
T3 sequence (whole entry): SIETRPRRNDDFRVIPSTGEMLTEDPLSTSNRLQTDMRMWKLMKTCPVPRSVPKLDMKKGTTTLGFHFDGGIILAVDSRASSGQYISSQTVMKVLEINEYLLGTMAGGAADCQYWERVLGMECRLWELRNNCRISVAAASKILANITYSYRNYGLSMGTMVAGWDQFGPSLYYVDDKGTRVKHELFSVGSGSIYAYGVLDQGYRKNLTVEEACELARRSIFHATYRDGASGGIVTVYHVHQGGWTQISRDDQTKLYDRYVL

[8] = organism: Homo sapiens; assay: To identify inhibition of the IFN signalling (Jak-Stat) pathway via expression of an eGFP reporter gene under the control of an IFN-stimulated response element (ISRE) containing MxA promoter.; assay type: functional; settings: 30 µM
[9] = biological target: T4, Tyrosyl-tRNA synthetase, putative (Trypanosoma cruzi (strain CL Brener)) (UniProt Q4DSP6); assay: Trypanosoma cruzi tyrosyl tRNA synthetase (TcYRS) _High Tyrosine SOP; assay type: functional; settings: 30 µM; further: in the data most compounds retested in dose-response had high values
T4 sequence (whole entry): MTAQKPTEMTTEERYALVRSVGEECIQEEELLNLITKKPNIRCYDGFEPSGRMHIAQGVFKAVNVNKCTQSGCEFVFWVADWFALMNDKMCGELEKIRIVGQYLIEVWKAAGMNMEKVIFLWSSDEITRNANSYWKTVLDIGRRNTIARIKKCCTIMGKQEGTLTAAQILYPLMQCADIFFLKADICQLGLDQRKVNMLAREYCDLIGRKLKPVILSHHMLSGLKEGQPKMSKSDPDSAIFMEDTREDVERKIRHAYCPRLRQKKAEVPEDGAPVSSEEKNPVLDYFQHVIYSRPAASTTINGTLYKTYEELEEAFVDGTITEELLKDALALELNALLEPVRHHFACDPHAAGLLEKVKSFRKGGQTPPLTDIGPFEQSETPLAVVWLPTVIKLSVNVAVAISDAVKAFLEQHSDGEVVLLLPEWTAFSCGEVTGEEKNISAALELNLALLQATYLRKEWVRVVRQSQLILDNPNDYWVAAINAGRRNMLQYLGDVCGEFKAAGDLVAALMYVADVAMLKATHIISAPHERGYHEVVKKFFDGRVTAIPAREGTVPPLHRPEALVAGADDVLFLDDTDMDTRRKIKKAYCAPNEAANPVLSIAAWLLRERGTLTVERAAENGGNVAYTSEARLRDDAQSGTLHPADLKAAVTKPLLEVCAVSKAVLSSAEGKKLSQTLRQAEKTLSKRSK

[10] = biological target: T4, Tyrosyl-tRNA synthetase, putative (Trypanosoma cruzi (strain CL Brener)); assay: Trypanosoma cruzi tyrosyl tRNA synthetase (TcYRS) SOP; assay type: functional; settings: 30 µM
[11] = biological target: Chromo domain-containing protein 1 (Saccharomyces cerevisiae (strain ATCC 204508 / S288c) (Baker's yeast)) (UniProt P32657); assay: ScCHD-1 Enzyme Inhibition Assay; assay type: functional; settings: 30 µM; further: in the data most compounds retested in dose-response had high values
Chain of Chromo domain-containing protein 1 (Saccharomyces cerevisiae (strain ATCC 204508 / S288c) (Baker's yeast)) (P32657 whole entry, the tested form may be a part): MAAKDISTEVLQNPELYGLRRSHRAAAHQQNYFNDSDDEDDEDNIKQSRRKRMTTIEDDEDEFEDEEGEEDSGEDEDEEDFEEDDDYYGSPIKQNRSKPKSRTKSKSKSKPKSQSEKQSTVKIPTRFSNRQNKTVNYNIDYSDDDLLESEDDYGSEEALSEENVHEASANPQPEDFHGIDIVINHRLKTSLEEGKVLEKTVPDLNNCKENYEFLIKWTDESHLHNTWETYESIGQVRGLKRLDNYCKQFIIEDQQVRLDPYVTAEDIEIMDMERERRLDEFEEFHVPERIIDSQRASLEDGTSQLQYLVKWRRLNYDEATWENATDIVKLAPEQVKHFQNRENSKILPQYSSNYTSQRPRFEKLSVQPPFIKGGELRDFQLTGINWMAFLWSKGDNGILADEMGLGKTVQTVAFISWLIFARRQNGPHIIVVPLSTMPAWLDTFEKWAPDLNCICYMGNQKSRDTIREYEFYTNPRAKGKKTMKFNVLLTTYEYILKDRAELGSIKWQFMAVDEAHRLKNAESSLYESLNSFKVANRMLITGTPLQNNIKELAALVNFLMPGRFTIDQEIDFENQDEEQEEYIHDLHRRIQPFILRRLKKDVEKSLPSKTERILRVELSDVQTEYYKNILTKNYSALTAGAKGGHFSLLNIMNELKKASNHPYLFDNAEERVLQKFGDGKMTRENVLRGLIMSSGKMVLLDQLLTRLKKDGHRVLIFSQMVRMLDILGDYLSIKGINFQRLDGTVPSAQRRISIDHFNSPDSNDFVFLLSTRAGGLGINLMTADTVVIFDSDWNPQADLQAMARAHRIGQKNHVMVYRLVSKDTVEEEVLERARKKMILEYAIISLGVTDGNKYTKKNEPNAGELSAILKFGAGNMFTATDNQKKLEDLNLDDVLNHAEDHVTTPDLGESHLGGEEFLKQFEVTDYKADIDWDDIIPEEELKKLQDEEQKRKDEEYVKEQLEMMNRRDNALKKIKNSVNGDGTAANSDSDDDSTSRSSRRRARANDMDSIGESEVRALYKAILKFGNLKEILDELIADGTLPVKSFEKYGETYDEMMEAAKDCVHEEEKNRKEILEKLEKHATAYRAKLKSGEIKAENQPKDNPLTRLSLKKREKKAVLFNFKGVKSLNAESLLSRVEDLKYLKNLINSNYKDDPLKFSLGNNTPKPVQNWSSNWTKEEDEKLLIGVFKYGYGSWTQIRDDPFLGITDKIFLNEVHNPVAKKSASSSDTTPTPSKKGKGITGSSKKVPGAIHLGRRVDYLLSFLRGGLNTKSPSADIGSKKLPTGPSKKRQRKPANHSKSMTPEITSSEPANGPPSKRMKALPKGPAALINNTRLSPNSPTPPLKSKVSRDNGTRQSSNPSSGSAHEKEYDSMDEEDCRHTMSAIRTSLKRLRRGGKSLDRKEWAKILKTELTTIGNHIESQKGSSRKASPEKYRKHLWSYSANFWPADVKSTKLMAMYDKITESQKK

Chain of Protein translocase subunit SecA (Escherichia coli (strain K12)) (P10408 whole entry): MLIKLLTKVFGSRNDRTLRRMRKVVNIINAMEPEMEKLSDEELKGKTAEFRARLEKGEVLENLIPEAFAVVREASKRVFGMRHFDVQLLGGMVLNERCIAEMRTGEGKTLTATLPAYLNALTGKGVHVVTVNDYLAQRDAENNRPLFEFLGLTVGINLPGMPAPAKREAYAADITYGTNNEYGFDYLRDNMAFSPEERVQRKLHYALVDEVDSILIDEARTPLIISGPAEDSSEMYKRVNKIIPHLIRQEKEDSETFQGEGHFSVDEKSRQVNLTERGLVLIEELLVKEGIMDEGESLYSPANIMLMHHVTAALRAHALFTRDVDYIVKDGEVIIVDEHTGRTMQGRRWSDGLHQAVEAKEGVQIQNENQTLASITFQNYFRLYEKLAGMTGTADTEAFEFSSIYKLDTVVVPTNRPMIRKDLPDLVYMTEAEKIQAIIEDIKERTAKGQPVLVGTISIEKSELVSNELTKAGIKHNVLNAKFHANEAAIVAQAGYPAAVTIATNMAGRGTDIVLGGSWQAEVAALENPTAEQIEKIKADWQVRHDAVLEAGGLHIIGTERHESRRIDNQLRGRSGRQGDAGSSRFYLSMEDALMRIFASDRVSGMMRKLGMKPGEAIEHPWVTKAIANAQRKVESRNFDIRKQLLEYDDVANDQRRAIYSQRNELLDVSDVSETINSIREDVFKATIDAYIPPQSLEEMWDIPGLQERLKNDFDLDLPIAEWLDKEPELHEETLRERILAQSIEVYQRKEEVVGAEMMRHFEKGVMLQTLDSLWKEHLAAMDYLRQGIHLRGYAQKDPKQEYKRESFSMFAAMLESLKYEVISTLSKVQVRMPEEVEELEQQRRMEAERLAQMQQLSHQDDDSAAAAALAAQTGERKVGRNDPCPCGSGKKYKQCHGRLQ

Row | SMILES | Percent Effect [1] [%] | Percent Effect [2] [%] | Percent Effect [3] [%] | Percent Effect [4] [%] | Percent Effect [5] [%] | Percent Effect [6] [%] | Percent Effect [7] [%] | Percent Effect [8] [%] | Percent Effect [9] [%] | Percent Effect [10] [%] | Percent Effect [11] [%]
1 | CCn1ncc(CN2CCc3c(nc(-c4cccnc4)[nH]c3=O)C2)c1C | -4.9 | 5.33 | 9.46 | 2.36 | 7.87 | 0.699 | 10.3 | 2.75 | 5.32 | 11.5 | -4.43
2 | O=C(Cn1nc2c(cc1=O)CSCC2)NC(Cc1ccccc1)C(=O)O (configuration not stated) | -6.43 | 20 | -8.36 | 1.5 | 7.47 | 89.3 | 15 | 7.8 | -2.12 | 15.4 | -19
3 | Cc1ncsc1CN1C[C@@H](OCC2CC2)[C@H]2OCCC[C@H]21 | -6.87 | 8.11 | -8.86 | 32.2 | 4.79 | -0.248 | 24.3 | -4.12 | 5.38 | 16.1 | -8.25
4 | Cc1cc(CN2CCCC2c2noc(C3CC3)n2)c2ccccc2n1 (configuration not stated) | 1.53 | -16.2 | -1.25 | 5.64 | -1.39 | 9.8 | -4.49 | 94.8 | 11.9 | 3.66 | 12.8
5 | CC(NC(=O)c1cccs1)C(=O)NCc1cccnc1N1CCCCC1 (configuration not stated) | -5.05 | 15.6 | 4.11 | 3.01 | -3.93 | 0.712 | 9.46 | 10.2 | 1.94 | 7.32 | -4.16
6 | CCC(C)NC(=O)Cc1c(C)nc2c(c1C)c(=O)[nH]n2C (configuration not stated) | 0.22 | 13 | 1.2 | 14 | 3.44 | 1.38 | 7.32 | -10.2 | 2.15 | 16.1 | -1.16
7 | CCn1cc(NC(=O)NCC(c2cccs2)N(C)C)cn1 (configuration not stated) | 0.424 | 18.4 | -2.49 | 5.82 | -3.76 | -3.83 | 7.69 | 2.58 | 5.39 | 19.5 | -7.09
8 | CCn1cc(C(=O)NCc2csc(Br)c2)cn1 | -4.42 | 3.8 | 6.27 | 4.51 | -2.97 | 3.23 | 7.72 | 13.6 | -1.04 | 7.59 | -2.95
9 | COCC1c2c(cnn2CC2CC2)CCN1Cc1cccs1 (configuration not stated) | -0.701 | -5.33 | 6.98 | 7.58 | -2.51 | -9.5 | 10.1 | -16.5 | 3.12 | -2.5 | -3.74
10 | CC(=O)NCCNC(=O)N(C)Cc1ccc2c(c1)OCCO2 | -3.01 | 0 | -0.74 | -6.13 | -4.92 | 6.1 | 1.79 | 7.44 | 4.95 | 13.4 | -1.92
11 | Cc1cc(CN2CCC(CNC(=O)c3ccc(O)c(Cl)c3)C2)[nH]n1 (configuration not stated) | -4.67 | 2.7 | -0.362 | 22.1 | -8.7 | 2.23 | 5.24 | 4.66 | 2.15 | 11.1 | -0.611
12 | CCC(=O)NCc1cc(Br)c(OC)c(OC)c1 | -7.41 | 5.33 | -0.145 | 4.49 | 4.19 | -9.9 | 5.75 | -1.33 | 1.64 | 11.1 | -3.06
13 | Cc1ccc(SCC(=O)NS(=O)(=O)c2ccc3c(c2)OCCO3)cc1 | -2.38 | -10.5 | 2.56 | -1.45 | 5.45 | -2.68 | 15 | 3.33 | -6.37 | -7.32 | -0.431
14 | CCc1nc2n(n1)CC(NCC(=O)Nc1cc(C)on1)CC2 (configuration not stated) | -7.96 | 5.06 | -1.49 | 2.07 | -7.27 | 0.38 | 17.1 | 22.4 | -3.45 | -8.86 | -4.18
15 | CN1CCN(C[C@@H]2OC[C@H]3CN(Cc4cccc(F)c4)CC[C@H]32)CC1 | 0.931 | 2.67 | 4.95 | 4.78 | 2.9 | -53.9 | 7.01 | -8.27 | 2.08 | 2.5 | -4.33
16 | Cc1cc(C(=O)N2CCCC(n3cncn3)C2)c(C)n1C1CC1 (configuration not stated) | -2.41 | -3.8 | 2.66 | 1.98 | 1.54 | 2.37 | -1.54 | -3.71 | 2.08 | 2.53 | 11.1
17 | Cn1nc(COc2cccnc2)c2c1CCN(c1cnccn1)C2 | -4.47 | 13.5 | -0.741 | 2.04 | 0.293 | 14.3 | 26.2 | 4.97 | 5.41 | 12.8 | -3.43
18 | COc1cc(OC)c(C2Nc3cc(Cl)ccc3C3=NCCN32)cc1OC (configuration not stated) | -5.59 | -8 | -2.93 | 2.92 | 6.89 | -3.5 | 1.32 | -10.9 | 7.45 | 14.1 | -5.67
19 | Cc1cc2n(n1)CC(CNC1CCN(Cc3ccccc3C)CC1)CN2 (configuration not stated) | -8.28 | 0 | -15.1 | 13.7 | 0.684 | -2.73 | 2.49 | 16.5 | 4.3 | 3.7 | -2.06
20 | CN(Cc1cccc(F)c1)C(=O)CN1CCCC1CCc1ccccc1 (configuration not stated) | -3.56 | -7.79 | 2.67 | 4.42 | 3.44 | -1.38 | 2 | -5.85 | 1.07 | -3.7 | 113
21 | Cc1nn(C)c(C)c1C1CCCN1Cc1nc(-c2ccco2)oc1C (configuration not stated) | -4.35 | 18.9 | -4.34 | -6.83 | -1.76 | 3.14 | 11.3 | 18.9 | 8.91 | 13.4 | -8.93
22 | COCCNC(=O)[C@H]1C[C@@H]2CCN(c3nncs3)C[C@H]2O1 | -0.719 | -8.11 | 6.18 | -4.67 | -1.37 | 1.67 | -0.254 | 7 | 5.94 | 6.1 | 1.42

— ChEMBL document CHEMBL3988442, “University of Dundee, Small-Polar-MMV Screening Library” (2021)
